Assay results reported in ChEMBL document CHEMBL4513216, “Probing the Open Global Health Chemical Diversity Library for Multistage-Active Starting Points for Next-Generation Antimalarials” (ACS Infect Dis, 2020).
Among all 68,000 compounds or so, about 2,700 (4%) showed an effect of 50% or more. The sample holds strong results, similar compounds and a random draw of the others, so the mix is not that of the screen.

system: Plasmodium berghei; assay: Screen against P. berghei liver stage (PbLuc), transformed with Luciferase, at 2uM; type: functional, HepG2; conditions: tested at 2 uM

| SMILES | INHIBITION |
| --- | --- |
| Cc1ccc(-c2cc(CNC(=O)N3CCC(N(C)C)CC3)on2)cc1 | 23.24% |
| Cc1nnc(CN(C)CCOc2cccc(Cl)c2)o1 | 70.83% |
| Cc1cc(CN2CC[C@H]3[C@H]2CCN3S(C)(=O)=O)oc1C | -12.98% |
| Cc1nccn1CC1CCN(C(=O)c2ccccc2)CC1 | -78.75% |
| CN(C)S(=O)(=O)N1C[C@@H]2C[C@H](C(=O)NCc3ccccc3)[C@H](C1)O2 | -32.96% |
| O=C(CN1CCCCCC1=O)NCC1CCN(c2ccccc2)C1 (centres undefined) | -17.17% |
| COC[C@@]12CCO[C@@H]1CCN(C(=O)Cc1ccccc1C)C2 | 54.56% |
| CC(C)(C)C(=O)N1CCC(n2nc(-c3ccco3)ccc2=O)CC1 | 17.8% |
| CC[C@@H]1N(Cc2ccc(C)o2)CCC[C@]12CCC(=O)N2CCOC | 33.74% |
| O=C(CC1CCCCC1)N1C[C@@H]2CC[C@H]1CN(Cc1cccnc1)C2 | 9.56% |
| C=C(C)CNc1ccc(C(=O)N(CC)Cc2nccn2C)cn1 | -13.51% |
| CN(C)c1ncc(-c2cc(C(=O)NCCO)n(CC3CC3)c2)cn1 | 23.53% |
| Cc1noc(C)c1CN(C)Cn1c(=O)oc2ccccc21 | -5.31% |
| O=C(Cc1ccc(O)c(Cl)c1)N1CCN(CC2CC2)[C@@H]2CS(=O)(=O)C[C@@H]21 | -3.88% |
| N#Cc1cccc(C(=O)N2CC(c3nc(-c4cccnc4)no3)C2)c1 | 25.53% |
| O=C(Nc1ccccc1)N1C2CCC(O)(CC2)C1CN1CCOCC1 (centres undefined) | 11.94% |
| COCc1nc(C(=O)N2CCCC(n3ccnc3)C2)cs1 (centres undefined) | 28.54% |
| CN1CCc2ccc(NCc3cccs3)cc2C1=O | 50.59% |
| N#CC1(C(=O)NCC2CCC3(CCNCC3)O2)CC1 (centres undefined) | 49.07% |
| Cc1ccc2c(c1)N(C(=O)C1CCCOC1)CCC2 (centres undefined) | -13.38% |
| O=C(O)c1ccc2ccc(N3CCN(CC4CC4)CC3)n2c1 | 57.95% |
| Cc1cc(N(C)C)nc(C2(C)CCCN2C(=O)c2cncnc2C)n1 (centres undefined) | 14.05% |
| O=C(CCN1CCC(C(=O)c2cc(F)ccc2F)CC1)NC1CCCC1 | 64.9% |

| SMILES | INHIBITION |
| --- | --- |
| Cc1csc2c(=O)n3c(nc12)CCN(C(=O)c1ccnn1C)CC3 | 19.07% |
| Cc1cccc(C(C(=O)NCCCc2nnc3ccccn23)N(C)C)c1 (centres undefined) | -0.59% |
| O=C(NCc1nc[nH]n1)c1cc(COc2cccc(F)c2)[nH]n1 | 10.22% |
| O=C1[C@H]2CN(CC3CCOCC3)C[C@H]2CN1Cc1cccc(F)c1 | 14.13% |
| Cc1nnc([C@@]23CCO[C@@H]2CCN(S(=O)(=O)c2cccnc2)C3)o1 | 38.17% |
| CCn1c(Cn2cncn2)nnc1C1CCN(C2CCNCC2)CC1 | 19.49% |
| FC(F)(F)c1cccc(N2CCC(NCc3cccnc3)CC2)c1 | 47.23% |
| O=C(Nc1cccnc1)C1CCN(c2cc(-n3ccnc3)ncn2)CC1 | 3.38% |
| Cc1nc2sccn2c1C(=O)N1CCc2c(nc(N(C)C)[nH]c2=O)C1 | 68.02% |
| CCc1nnsc1C(=O)NC1CCN(CCOc2ccc(Br)cc2)CC1 | 62.51% |
| Cc1cc(CC(=O)N2CCN(CC3CC3)[C@@H]3CS(=O)(=O)C[C@@H]32)ccc1F | -10.66% |
| CC(C)N1CCC(CC(=O)NCCc2cc(O)ncn2)CC1 | 60.59% |
| C[C@@H](NCc1cccc(Cl)c1)c1onc(-c2ccc(F)cc2)c1C(=O)O | 37.54% |
| O=C(NCCCn1cccn1)N1CCCC1c1ccsc1 (centres undefined) | 16.21% |
| CC(C)(CNC(=O)Nc1ccc(S(=O)(=O)C(F)F)cc1)N1CCOCC1 | 53.63% |
| CCCc1nc(C(C)(C)NC(=O)C2CC(=O)N(CC3CC3)C2)no1 (centres undefined) | 71.48% |
| Cc1ccc(-c2nc(CN3CCOC(Cn4cccn4)C3)co2)cc1 (centres undefined) | 1.02% |
| c1csc(CN2Cc3nccn3CC(Cn3cncn3)C2)c1 (centres undefined) | 54.62% |
| COC(=O)CC(c1ccc(OC)c(OC)c1OC)c1c(O)n[nH]c1C (centres undefined) | -8.07% |
| Cc1cc(C2CCCN2CCCc2nc3ccccc3o2)on1 (centres undefined) | -27.69% |
| Cc1cc(C)n(CC2CN(CC(=O)NCc3ccccn3)CCO2)n1 (centres undefined) | -12.05% |
| CNC(=O)c1cc(C)nc(C2(C)CCCN2c2cc(C)ncn2)n1 (centres undefined) | -4.78% |
| COCCC(=O)N1CCC2(COCc3cnc(NCC4CC4)nc32)C1 (centres undefined) | -20.77% |

| SMILES | INHIBITION |
| --- | --- |
| CCC(=O)c1ccc(OCC(=O)NC(C)c2nnc(C)[nH]2)cc1 (centres undefined) | -20.29% |
| O=C(Cc1ccccc1Cl)NCCN1CCC(c2cccs2)CC1 | 28.43% |
| COCCCN1CCN(C(=O)C(c2cccc(F)c2)N(C)C)CC1 (centres undefined) | 60.13% |
| NC(=O)C1CCN(C(=O)NCc2ccccc2Cn2cncn2)CC1 | 64.07% |
| OCCn1nccc1C1CCN(CCOc2cccc(F)c2)CC1 | 53.98% |
| CCC(CC)n1nc(C)cc1NC(=O)C1CCOC1 (centres undefined) | -3.87% |
| Cc1nnc(CNC(=O)[C@@H]2C[C@H](NC(=O)C(C)(C)C)CN2C)[nH]1 | -4.77% |
| O=C(O)c1csc(S(=O)(=O)Nc2c(F)cccc2-n2cccn2)c1 | -51.5% |
| O=C(C1CCCc2[nH]ncc21)N1CCCCCC1 (centres undefined) | -0.54% |
| COCCN1CCC2(CC1)CC(Nc1ccc(C)nn1)CO2 (centres undefined) | 7.72% |
| CCc1csc(C2CCCN(C(=O)C3=NN(CC)C(=O)CC3)C2)n1 (centres undefined) | 3.9% |
| COc1c(C)cnc(CN(C)C2CCCCC2)c1C | 11.8% |
| CCn1cc(CN2CCCC(c3[nH]ncc3-c3ccc(C)cc3)C2)cn1 (centres undefined) | -20.72% |
| O=C(CCC1CCCC1)NCCn1nc(C2CCNC2)c2nccnc21 (centres undefined) | 26.52% |
| CCCN(Cc1cccc(OCCO)c1)Cc1ccccc1OC | -135.42% |
| O=C1C(NS(=O)(=O)c2ccc(F)cc2)CCN1Cc1ccccc1 (centres undefined) | 38.76% |
| Cc1nc2n(n1)CC(NCC(=O)NCC1(c3ccccc3)CC1)CC2 (centres undefined) | 58.69% |
| NC(=O)C1CCN(C(=O)c2cccn2Cc2cccs2)CC1 | 3.97% |
| O=c1[nH]c2nc(NCC3CCCO3)ncc2c(=O)n1-c1ccc(F)cc1 (centres undefined) | 24.34% |
| Cc1cnn(CC(C)NCc2nc(-c3cccnc3)no2)c1 (centres undefined) | -36.24% |
| COC(=O)CC(NC(=O)c1ccc(OC)cc1OC)c1cccs1 (centres undefined) | 27.47% |
| c1ccc(Cc2noc(CN3CCOC(Cn4cccn4)C3)n2)cc1 (centres undefined) | -0.6% |
| CCOc1ccc(C(=O)N2CCCC2c2cnn(C)c2)cn1 (centres undefined) | -1.02% |
